# Measurements from PubChem BioAssay.
# Active and inactive are the calls of the source. Unless noted, how the calls were made is not given here.
# Experiments:
# [1] = compounds binding Alexa647 anti-His antibody – biochemical, small-molecule microarray, 635 nm fluorescence, artefact control for SMM control protein annotation, primary screen (AID 1128); conditions: higher = more signal;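 further: score merges feature fluorescence with signal-to-noise for each printed compound spot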
# [2] = system: Human papillomavirus type 1a E7 protein (residues 1-88); test: HPV1a E7 small-molecule binders, primary screen, biochemical, small-molecule microarray, residues 1-88, 635 nm (AID 1129); conditions: small-molecule microarray binding, fluorescence 635 nm; higher = more signal
# [3] = biological target: Focal adhesion kinase 1 (Homo sapiens) (UniProt Q05397); test: PTK2 protein binding on printed compound slides – biochemical, small-molecule microarray, 635/667 nm fluorescence, BSA, DTT, primary screen (AID 1130); conditions: 635 nm fluorescence, higher = more signal;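 further: composite of spot emission at 667 nm and signal to noise over triplicate slides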
# Chain of Focal adhesion kinase 1 (Homo sapiens) (Q05397 whole entry, looked up): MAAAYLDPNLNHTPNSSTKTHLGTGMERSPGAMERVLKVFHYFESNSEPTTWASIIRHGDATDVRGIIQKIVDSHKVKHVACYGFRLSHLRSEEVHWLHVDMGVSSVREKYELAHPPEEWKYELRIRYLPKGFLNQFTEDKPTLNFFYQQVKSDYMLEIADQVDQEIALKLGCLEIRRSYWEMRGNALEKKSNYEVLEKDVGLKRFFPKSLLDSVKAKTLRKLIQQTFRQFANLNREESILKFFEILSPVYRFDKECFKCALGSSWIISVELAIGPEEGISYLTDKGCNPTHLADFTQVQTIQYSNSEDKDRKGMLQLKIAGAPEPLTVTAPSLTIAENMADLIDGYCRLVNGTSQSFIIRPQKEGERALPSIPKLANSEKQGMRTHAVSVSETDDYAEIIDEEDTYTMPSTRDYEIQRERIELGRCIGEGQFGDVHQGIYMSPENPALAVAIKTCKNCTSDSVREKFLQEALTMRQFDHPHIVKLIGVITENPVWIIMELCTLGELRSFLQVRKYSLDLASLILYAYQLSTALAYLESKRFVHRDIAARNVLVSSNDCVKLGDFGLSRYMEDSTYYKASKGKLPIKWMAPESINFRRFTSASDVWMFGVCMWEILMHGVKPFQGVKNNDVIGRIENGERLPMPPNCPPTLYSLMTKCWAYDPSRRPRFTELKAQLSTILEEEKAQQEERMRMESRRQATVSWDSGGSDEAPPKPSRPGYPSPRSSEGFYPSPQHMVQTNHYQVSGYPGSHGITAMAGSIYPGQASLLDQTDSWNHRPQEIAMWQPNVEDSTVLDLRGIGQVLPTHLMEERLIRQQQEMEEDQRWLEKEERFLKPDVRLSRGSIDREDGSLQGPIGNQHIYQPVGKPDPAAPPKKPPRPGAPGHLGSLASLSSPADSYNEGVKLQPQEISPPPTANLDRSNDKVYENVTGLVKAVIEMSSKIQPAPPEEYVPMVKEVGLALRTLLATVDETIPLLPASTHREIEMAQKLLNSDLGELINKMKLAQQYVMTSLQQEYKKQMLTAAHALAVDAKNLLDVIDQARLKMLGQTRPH
# [4] = system: Fibrinogen (Alexa647-labelled); test: Alexa647-fibrinogen binding to printed small molecules – biochemical, small-molecule microarray, 635/667 nm fluorescence, artefact control for SMM control-protein annotation, profiling panel (AID 1131); conditions: fibrinogen-A647 binding fluorescence, higher = more signal;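 further: z-score merges 667 nm fluorescence with per-spot signal-to-noise over triplicate slides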
# [5] = biological target: Follistatin (Homo sapiens) (UniProt P19883); test: FST protein binding to printed compounds – biochemical, small-molecule microarray, 635/667 nm fluorescence, primary screen (AID 1132); conditions: 635 nm fluorescence, higher = more signal
# Chain of Follistatin (Homo sapiens) (P19883 whole entry, looked up): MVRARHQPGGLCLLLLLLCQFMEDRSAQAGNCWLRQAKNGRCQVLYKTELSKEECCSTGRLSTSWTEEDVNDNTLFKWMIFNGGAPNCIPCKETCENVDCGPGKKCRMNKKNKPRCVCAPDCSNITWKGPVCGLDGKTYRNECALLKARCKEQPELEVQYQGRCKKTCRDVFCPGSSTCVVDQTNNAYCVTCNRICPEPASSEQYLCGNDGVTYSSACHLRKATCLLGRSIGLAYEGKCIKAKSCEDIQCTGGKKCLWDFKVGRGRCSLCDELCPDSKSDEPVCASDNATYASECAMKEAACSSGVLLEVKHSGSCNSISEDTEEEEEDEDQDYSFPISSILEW
# [6] = biological target: Fibroblast growth factor 2 (Homo sapiens) (UniProt P09038); test: basic fibroblast growth factor binding to printed compounds – biochemical, small-molecule microarray, 635/667 nm fluorescence, primary screen (AID 1133); conditions: FGF2, fluorescence 635/667, higher = more signal
# Chain of Fibroblast growth factor 2 (Homo sapiens) (P09038 whole entry, looked up): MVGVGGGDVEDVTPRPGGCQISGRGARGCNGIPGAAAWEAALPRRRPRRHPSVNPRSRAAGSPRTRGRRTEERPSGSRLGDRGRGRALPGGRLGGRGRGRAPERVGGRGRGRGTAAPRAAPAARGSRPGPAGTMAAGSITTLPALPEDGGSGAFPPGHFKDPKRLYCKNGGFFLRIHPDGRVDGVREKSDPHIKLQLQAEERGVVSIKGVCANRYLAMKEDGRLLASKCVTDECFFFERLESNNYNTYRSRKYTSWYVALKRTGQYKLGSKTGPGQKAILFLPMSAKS
# [7] = JC-1 mitochondrial potential readout, lung cancer cells – cell-based, A549, JC-1 fluorescence, basal, 24 h, 100 nL, profiling panel (AID 1138); conditions: higher = more signal;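 further: A549 lung adenocarcinoma cells under basal conditions with no added stimulus; test concentration not given here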
# Lefty1 = Lefty1 protein binding to printed compounds – biochemical, small-molecule microarray, 635/667 nm fluorescence, primary screen (AID 1139); conditions: fluorescence 635/667, higher = more signal
# [8] = system: wheat germ agglutinin (Triticum aestivum), Alexa647-labelled; test: Alexa647-WGA lectin binding to printed small molecules – biochemical, small-molecule microarray, 635/667 nm fluorescence, artefact control for SMM control-protein annotation, profiling panel (AID 1140); conditions: WGA-A647 binding, 635 nm fluorescence, higher = more signal;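 further: score merges 667 nm feature emission with signal to noise over triplicate slides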
# [9] = biological target: Luciferin 4-monooxygenase (Photinus pyralis) (UniProt P08659); test: inhibition of purified Photinus pyralis luciferase – biochemical, luminescence, purified enzyme, 2006 set, primary screen (AID 1141); conditions: purified firefly luciferase, SteadyGlo luminescence, 30 min; higher = more signal, called active from +8 up or from −8 down;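 further: cell-free assay with purified firefly luciferase at 100 ng per well in PBS; test concentration not given here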
# Chain of Luciferin 4-monooxygenase (Photinus pyralis) (P08659 whole entry, looked up): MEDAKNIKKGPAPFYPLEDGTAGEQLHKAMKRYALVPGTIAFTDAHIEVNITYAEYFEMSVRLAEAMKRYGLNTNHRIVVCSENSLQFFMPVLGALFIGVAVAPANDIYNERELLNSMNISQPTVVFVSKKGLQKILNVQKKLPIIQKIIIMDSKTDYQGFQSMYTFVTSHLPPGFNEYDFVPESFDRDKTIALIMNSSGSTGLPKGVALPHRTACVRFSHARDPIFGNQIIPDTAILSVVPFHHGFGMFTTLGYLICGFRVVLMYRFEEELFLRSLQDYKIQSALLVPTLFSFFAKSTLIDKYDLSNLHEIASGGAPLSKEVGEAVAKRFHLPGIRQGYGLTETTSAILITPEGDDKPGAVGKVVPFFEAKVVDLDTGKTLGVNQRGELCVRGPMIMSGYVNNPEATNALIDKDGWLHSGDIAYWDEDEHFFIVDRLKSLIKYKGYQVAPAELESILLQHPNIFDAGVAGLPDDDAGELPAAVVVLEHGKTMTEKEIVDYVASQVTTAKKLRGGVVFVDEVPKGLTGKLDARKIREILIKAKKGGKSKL
# [10] = system: Wnt5a (protein binding on small-molecule microarray); test: small molecules binding Wnt5a protein – biophysical, small-molecule microarray, 635/667 nm fluorescence, primary screen (AID 1142); conditions: 635 nm fluorescence, higher = more signal;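 further: fluorescence read at 667 nm with signal to noise per printed feature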
# [11] = ATP-based viability of Huh7 replicon cells – cell-based, CellTiter-Glo luminescence, basal, 48 h, cytotoxicity control for HCV replication inhibitor project, primary screen (AID 1143); conditions: higher = more signal, called active from +8 up or from −8 down;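 further: Huh7 hepatoma cells carrying a hepatitis C replication reporter with no stimulus; test concentration not given here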
# [12] = Pseudomonas biofilm growth suppression – PAO1 strain, BacTiter-Glo luminescence, LB-PBS, primary screen (AID 1144); conditions: P. aeruginosa PAO1 biofilm, 12 h, higher = more signal
# [13] = basal CRE-LacZ reporter activity in PC12 – cell-based, unstimulated, primary screen (AID 1145); conditions: no forskolin, luminescence, 4.5 h, higher = more signal, called active from +8 up or from −8 down
# [14] = forskolin-driven CRE-LacZ activity in PC12 – cell-based, CRE-LacZ reporter, forskolin-stimulated, primary screen (AID 1146); conditions: luminescence, 4.5 h, higher = more signal, called active from +8 up or from −8 down;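 further: PC12 cells with 6xCRE LacZ reporter stimulated by forskolin 10 µM; beta-galactosidase reporter signal reflecting CREB driven transcription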
# [15] = biological target: Streptavidin (Streptomyces avidinii) (UniProt P22629); test: compounds binding control protein streptavidin – biophysical, small-molecule microarray, 635/667 nm fluorescence, artefact control for SMM compound annotation, primary screen (AID 1147); conditions: higher = more signal;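 further: signal reflects streptavidin binding to arrayed compounds as a control protein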
# Chain of Streptavidin (Streptomyces avidinii) (P22629 whole entry, looked up): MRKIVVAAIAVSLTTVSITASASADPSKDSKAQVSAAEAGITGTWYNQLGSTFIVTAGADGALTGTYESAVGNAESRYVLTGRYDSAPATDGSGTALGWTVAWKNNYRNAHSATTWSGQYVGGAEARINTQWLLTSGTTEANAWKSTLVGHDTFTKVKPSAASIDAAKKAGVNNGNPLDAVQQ
# [16] = probe aInhba binding on compound microarray – biochemical, small-molecule microarray, 635/667 nm fluorescence, primary screen (AID 1148); conditions: higher = more signal;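 further: score merges 667nm spot fluorescence with signal-to-noise for antibody binding to printed compounds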
# Torsin-1A (Homo sapiens) [17] = biological target: Torsin-1A (Homo sapiens) (UniProt O14656); test: TOR1A wild-type binding on microarray – cell lysate, small-molecule microarray, lysate, 635/667 nm, primary screen (AID 1149); conditions: COS7 hTOR1A-WT lysate, 635 nm fluorescence, higher = more signal
# Chain of Torsin-1A (Homo sapiens) (O14656 whole entry, looked up): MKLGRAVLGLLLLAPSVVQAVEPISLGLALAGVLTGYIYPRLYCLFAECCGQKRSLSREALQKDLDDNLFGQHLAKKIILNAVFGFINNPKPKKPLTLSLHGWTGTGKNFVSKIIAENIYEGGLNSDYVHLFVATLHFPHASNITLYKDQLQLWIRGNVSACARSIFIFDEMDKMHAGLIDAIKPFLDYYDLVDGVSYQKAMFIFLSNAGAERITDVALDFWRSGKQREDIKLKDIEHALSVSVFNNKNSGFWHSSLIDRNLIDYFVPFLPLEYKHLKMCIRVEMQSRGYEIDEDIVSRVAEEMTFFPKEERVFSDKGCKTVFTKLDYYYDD
# Torsin-1A (Homo sapiens) [18] = biological target: Torsin-1A (Homo sapiens) (UniProt O14656); test: torsin A mutant lysate binding on microarrays – cell lysate, small-molecule microarray, COS7 lysate, 635/667 nm fluorescence, primary screen (AID 1150); conditions: COS7 hTOR1A mutant lysate, 635 nm fluorescence, higher = more signal;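 further: score pools 667 nm emission and signal to noise measuring lysate protein binding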
# [19] = system: Sonic hedgehog protein (Shh); test: Sonic hedgehog microarray binding compounds – biochemical, small-molecule microarray, 635/667 nm fluorescence, primary screen (AID 1151); conditions: 635 nm fluorescence, higher = more signal;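 further: Shh protein binding to compounds spotted on small-molecule microarray slides; score combines spot fluorescence intensity with signal-to-noise across triplicate slides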
Compound,composite z-score [1],composite z-score [2],composite z-score [3],composite z-score [4],composite z-score [5],composite z-score [6],z-score [7],composite z-score (Lefty1),composite z-score [8],z-score [9],composite z-score [10],z-score [11],z-score [12],z-score [13],z-score [14],composite z-score [15],composite z-score [16],composite z-score (Torsin-1A (Homo sapiens) [17]),composite z-score (Torsin-1A (Homo sapiens) [18]),composite z-score [19]
C=CCN(Cc1ccccc1)C(=O)C(c1cccs1)N(CCOCCO)C(=O)/C=C\C(=O)O (stereo not given),-0.187,-0.92,-0.374,-2.2,-2.64,-2.43,0.316,-2.47,-0.47,-3.93 (inactive),-1.17,-0.247 (inactive),-1.93 (inactive),-1.58 (inactive),-0.949 (inactive),-1.28,-0.34,-3.64,-3.08,-0.933
CCCCCC1=C2CNC(CCC)(C(=O)OC)C=C2C(C)C1=O (stereo not given),-0.252,0.859,0.682,-0.288,-0.249,0.0833,0.424,-0.444,-0.0925,0.443 (inactive),0.0324,-0.86 (inactive),0.617 (inactive),-0.751 (inactive),0.974 (inactive),0.441,0.345,-0.449,0.0188,0.368
C=CCNC(=O)[C@H]1[C@@H]2C(=O)O[C@@H](c3ccccc3)[C@@H](c3ccccc3)N2[C@@H](c2ccc(O)cc2)[C@]12C(=O)N(C(=O)OCCOC)c1ccc(C#CCNC(N)=O)cc12,1.05,0.898,0.0197,0.0703,1.44,1.58,-0.531,0.713,1.03,-0.0822 (inactive),0.415,0.621 (inactive),0.283 (inactive),0.0736 (inactive),-0.036 (inactive),-0.231,0.223,0.181,-0.0483,1.55
[N-]=[N+]=Nc1ccccc1C[C@@]1(C(=O)NCCN2CCOCC2)N=C(c2ccc(OCCCO)cc2)O[C@@H]1c1ccccc1,0.76,1.26,0.85,1.03,1.3,1.19,0.662,0.7,0.823,-1.7 (inactive),0.785,-3.8 (inactive),-0.49 (inactive),-0.435 (inactive),-1.61 (inactive),0.302,0.258,0.304,0.617,0.721
CCCCCN1CC=CC23O[C@@H]4/C=C\CCCOC(=O)C4[C@H]2C(=O)N(CCCO)[C@@H]3C1=O (stereo not given in full),2.06,1.3,1.23,-0.965,-0.162,-0.281,-0.564,0.157,0.197,-2.41 (inactive),0.132,0.37 (inactive),-1.17 (inactive),-0.619 (inactive),-0.812 (inactive),-0.413,-0.233,2.02,2.27,-0.163
CC(=O)N1Cc2ccccc2C[C@@]2(COC(c3ccc(OCCCO)cc3)=N2)C1=O,1.93,1.18,0.994,0.842,1.26,0.701,-0.956,0.0786,1.29,-2.19 (inactive),0.36,-2.57 (inactive),-0.957 (inactive),1.82 (inactive),-1.42 (inactive),1.23,0.407,0.135,0.997,0.504
O=C1c2ccccc2[C@](Cc2ccccc2I)(C(=O)NC2CC2)[C@H](c2ccc(CO)cc2)N1C1CCCCC1,2.63,1.24,0.548,0.806,1.27,1.09,2.01,0.593,0.993,-0.912 (inactive),0.557,-3.43 (inactive),0.214 (inactive),0.531 (inactive),0.424 (inactive),1.05,0.306,0.414,0.68,1.06
Cc1ccc(S[C@]2(C(=O)NC3CC3)CC(=O)N(C3Cc4ccccc4C3)[C@@H]2c2ccc(CO)cc2)cc1,-0.172,0.445,0.0342,-0.424,-0.584,-0.3,2.42,-1.35,-0.0705,-1.28 (inactive),-0.0244,-1.6 (inactive),-0.401 (inactive),0.324 (inactive),-0.906 (inactive),-0.75,-0.0136,-0.382,0.23,-0.766
[N-]=[N+]=NCc1ccccc1C[C@]1(C(=O)N2CCOCC2)N=C(c2ccc(OCCCO)cc2)O[C@H]1c1ccccc1N=[N+]=[N-],0.595,1.23,0.0652,0.987,1.33,0.823,0.274,1.31,1.03,-7.46 (inactive),0.774,-5.5 (inactive),-0.447 (inactive),-0.0017 (inactive),-1.86 (inactive),0.808,0.0179,1.49,1.44,1.02
COc1ccc(C(=O)Nc2ccc(CN3C(=O)[C@@]4(O[C@@H](CCn5cc([C@H](O)c6ccccc6)nn5)[C@H]([Si](C)(C)c5ccc(OC)cc5)[C@H]4C)c4ccccc43)cc2)cc1,0.848,-0.024,-0.103,0.579,0.836,-0.019,1.83,0.526,0.376,-0.753 (inactive),-0.0152,-3.46 (inactive),-0.576 (inactive),2.4 (inactive),-1.04 (inactive),0.865,-0.0405,0.253,0.163,1.51
[N-]=[N+]=NCc1ccccc1[C@@H]1OC(c2ccc(OCCCO)cc2)=N[C@]1(Cc1ccccc1N=[N+]=[N-])C(=O)N1CCOCC1,2.12,1.27,0.536,0.857,1.31,1.66,1.28,-0.207,1.13,-1.52 (inactive),1.11,-1.61 (inactive),0.103 (inactive),1.78 (inactive),-0.514 (inactive),1.57,0.636,0.308,0.898,-0.284
